Measured values as given in PubChem BioAssay (Tox21).
Results filed as inconclusive are left out. Activity calls are given as the source filed them. Unless noted, the call rests on the fitted dose curve; in most records, active means well fitted curve in the direction sought with a large enough effect in the repeat runs; inconclusive means weak or mixed curves; inactive means no such curve, though single readings can be large; an effect the other way counts as inactive or inconclusive.

Key:
[1] = qHTS assay to identify small molecule antagonists of the vitamin D receptor (VDR) signaling pathway - cell viability counter screen (AID 743225); settings: VDR-bla HEK293T viability, CellTiter-Glo luminescence, 16 h; series mostly up to 61 µM; further: nearly all actives have a fitted effect of over 50% in size
How it was run: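 VDR-UAS-bla HEK 293T cells were plated and incubated 4 h at 37C, then dosed with compound plus 3 nM (final) 1-alpha,25-dihydroxyvitamin D3 for 16 h. After the 2 h beta-lactamase read, viability in the same wells was read as CellTiter-Glo luminescence after 30 min at room temperature.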

[2] = qHTS assay to identify small molecule agonists of the NFkB signaling pathway (AID 1159509; active means well fitted curve in the direction sought with a large enough effect in the signal ratio in the repeat runs, not every such curve was filed as active; the % refers to the signal ratio); settings: NFkB-bla ME-180 cells, beta-lactamase FRET ratio, 5 h; series mostly up to 61 µM
How it was run: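 ME-180 NFkB-bla, 2,000 cells/well, overnight plating; cpd pinned in DMSO, 5 h 37 C; B/G FRET substrate 1.5 h RT; ex 405, em 460/530 nm.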

[3] = qHTS assay to identify small molecule agonists of the NFkB signaling pathway - cell viability counter screen (AID 1159515; calls by dose curve; further: nearly all actives have a fitted effect of over 55% in size); settings: NFkB-bla ME-180 viability, CellTiter-Glo luminescence, 5 h; series mostly up to 61 µM
How it was run: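 Multiplexed viability readout: after the 5 hr compound exposure and 1.5 hr FRET substrate step, CellTiter-Glo reagent went into the same NFkB-bla ME-180 wells; ATP luminescence was measured after 30 min at room temperature.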

[4] = qHTS assay to identify small molecule agonists of the endoplasmic reticulum stress response signaling pathway (AID 1159516; active means well fitted activation curve with a large enough effect in the signal ratio in the repeat runs, not every such curve was filed as active; the % refers to the signal ratio); settings: ESRE-bla HeLa, ER stress beta-lactamase reporter, 5 h; series mostly up to 61 µM
How it was run: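 Tox21 10K library screened in quantitative HTS format on ESRE-bla HeLa cells, a beta-lactamase reporter under ER stress response element control; 5 hr treatment, FRET read.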

[5] = qHTS assay to identify small molecule antagonists of the retinoid-related orphan receptor gamma (ROR-gamma) signaling pathway - cell viability counter screen (AID 1159520); settings: Tet-on RORgamma CHO cells viability, ATP luminescence, 16 h; series mostly up to 92.4 µM; further: nearly all actives have a fitted effect of over 50% in size
How it was run: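 Tet-on ROR gamma CHO cells (1,000/well) were plated 4 hr, given compounds in DMSO for 2 hr at 37 C, then induced with 1 uM final doxycycline for 16 hr. Viability was read as ATP by CellTiter-Glo luminescence after 30 min.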

[6] = qHTS assay to identify small molecule agonists of the AP-1 signaling pathway - cell viability counter screen (AID 1159525; calls by dose curve; further: nearly all actives have a fitted effect of over 55% in size); settings: ME-180 AP-1-bla cells viability, ATP luminescence, 5 h; series mostly up to 76.8 µM
How it was run: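 ME-180 AP-1-bla, 2500 cells/well, Opti-MEM + 0.5% dialyzed FBS; overnight 37 °C; cpd 15-pt titration, 5 h 37 °C; CellTiter-Glo 30 min RT; luminescence read; normalised to TOAB and DMSO controls.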

[7] = qHTS assay to identify small molecule agonists of the AP-1 signaling pathway (AID 1159526; calls by dose curve); settings: ME-180 (cervical carcinoma) AP-1-bla reporter, beta-lactamase FRET ratio, 5 h; series mostly up to 76.8 µM
[8] = target: Retinoic acid receptor RXR-alpha (Homo sapiens) (UniProt P19793); test: qHTS assay to identify small molecule agonists of the RXR signaling pathway (AID 1159527; calls by dose curve; further: nearly all actives have a fitted effect of over 35% in size); settings: HEK293T RXRa-UAS-bla, beta-lactamase ratio, 16 h; series mostly up to 76.8 µM
Sequence of Retinoic acid receptor RXR-alpha (Homo sapiens) (P19793 whole entry, looked up): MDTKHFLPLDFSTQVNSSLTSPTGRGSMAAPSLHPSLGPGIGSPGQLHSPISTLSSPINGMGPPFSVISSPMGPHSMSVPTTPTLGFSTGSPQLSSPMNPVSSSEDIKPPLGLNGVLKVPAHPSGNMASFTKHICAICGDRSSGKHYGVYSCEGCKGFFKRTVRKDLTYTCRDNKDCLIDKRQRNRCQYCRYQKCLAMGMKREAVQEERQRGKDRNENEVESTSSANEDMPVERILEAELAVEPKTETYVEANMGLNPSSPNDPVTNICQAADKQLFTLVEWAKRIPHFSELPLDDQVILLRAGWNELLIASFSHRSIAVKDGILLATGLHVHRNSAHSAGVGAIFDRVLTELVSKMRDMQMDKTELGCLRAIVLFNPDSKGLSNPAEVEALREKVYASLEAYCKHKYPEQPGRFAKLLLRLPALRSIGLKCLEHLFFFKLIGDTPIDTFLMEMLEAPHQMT
How it was run: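 GeneBLAzer RXR-alpha-UAS-bla HEK 293T cells in 2% charcoal-stripped FBS medium were exposed to compounds for 16 hr at 37 C in agonist mode. Beta-lactamase reporter read as 460/530 nm FRET ratio after 2 hr substrate loading.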

[9] = qHTS assay to identify small molecule agonists of the RXR signaling pathway - cell viability counter screen (AID 1159529); settings: RXR-alpha-bla HEK293T viability, CellTiter-Glo, 16 h; series mostly up to 76.8 µM; further: nearly all actives have a fitted effect of over 50% in size
How it was run: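 RXR-alpha-UAS-bla HEK 293T cells in medium with 2% charcoal-stripped FBS were pre-incubated 5 hr, then compound-treated 16 hr at 37 C. Viability was read by CellTiter-Glo luminescence in the same wells as the beta-lactamase assay, with tetraoctyl ammonium bromide as positive control.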

[10] = qHTS assay to identify small molecule antagonists of the retinoid acid receptor (RAR) signaling pathway - cell viability counter screen (AID 1159551); settings: C3RL4 cells viability, ATP luminescence (CellTiter-Glo), 6 h; series mostly up to 92.4 µM; further: nearly all actives have a fitted effect of over 35% in size
How it was run: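 Cytotoxicity counter screen in C3RL4 cells: 6 h compound exposure with 1 uM retinol (final), viability from cellular ATP by luminescence.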

[11] = qHTS assay to identify small molecule antagonists of the retinoic acid receptor (RAR) signaling pathway (AID 1159552; further: nearly all actives have a fitted effect of over 50% in size); settings: C3RL4 RARE luciferase reporter, retinol-stimulated, 6 h; series mostly up to 92.4 µM
How it was run: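 Retinol signaling pathway inhibitors screened in C3RL4 RARE-luciferase reporter cells seeded overnight at 37 C, then compounds added with 1 uM (final) retinol as pathway substrate. After 6 hr at 37 C, luciferase luminescence read after 30 min at room temperature.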

[12] = qHTS assay to identify small molecule agonists of the retinoic acid receptor (RAR) signaling pathway (AID 1159553); settings: C3RL4 RARE luciferase reporter, agonist, 6 h; series mostly up to 73.3 µM
How it was run: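 Agonist activity was scored in C3RL4 cells bearing a retinoic acid response element luciferase construct. Cells were treated with compounds for 6 hr at 37 C, and luciferase signal was measured as luminescence.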

[13] = target: Nuclear receptor ROR-gamma (Homo sapiens) (UniProt P51449); test: qHTS assay to identify small molecule antagonists of the retinoid-related orphan receptor gamma (ROR-gamma) signaling pathway (AID 1159521); settings: Tet-on RORgamma CHO cells, RORE-luciferase, 16 h; series mostly up to 92.4 µM
How it was run: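 Tet-on ROR-gamma CHO cells with ROR response element-luciferase reporter; compounds added 2 hr before 1 uM doxycycline induction, then 16 hr at 37 C. Antagonism scored as decreased ONE-Glo luminescence.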

[14] = qHTS assay to identify small molecule antagonists of the estrogen related receptor (ERR) signaling pathway - cell viability counter screen (AID 1224818); settings: ERR reporter cell line viability counter screen; series mostly up to 46.1 µM;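 further: viability measured after 17.5 h of compound exposure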
How it was run: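 Cells carrying the ERR pathway reporter were seeded and incubated for 6 hours before compound addition. After a 17.5-hour exposure at 37 C, live-cell protease activity was measured by CellTiter-Fluor fluorescence following 30 minutes of incubation.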

Measured: Potency

BrCCc1ccccc1
inactive: [1] | [2] | [3] | [4] | [5] | [6] | [7] | [8] | [9] | [10] | [11] | [12]

CCCOC(=O)Cc1ccc(OCC(=O)N(CC)CC)c(OC)c1
inactive: [1] | [2] | [3] | [4] | [5] | [6] | [7] | [8] | [9] | [10] | [11]

C#CC(C)(C)O
inactive: [1] | [2] | [3] | [4] | [5] | [13] | [6] | [7] | [8] | [9] | [10] | [11] | [12]

CC#Cc1cc(C)nc(Nc2ccccc2)n1
inactive: [1] | [2] | [3] | [4] | [5] | [6] | [7] | [8] | [9] | [10] | [11]

CCOC(=O)CC(SP(=S)(OC)OC)C(=O)OCC (stereo not drawn)
inactive: [2] | [3] | [4] | [5] | [6] | [7] | [9] | [10] | [14]

Cc1ccc2cc(C)ccc2c1
inactive: [1] | [2] | [3] | [4] | [5] | [13] | [6] | [7] | [8] | [9] | [10] | [11]
